High-throughput results: PubChem BioAssay, National Center for Advancing Translational Sciences (NCATS)
Tb PYK inh: T. brucei pyruvate kinase inhibition; 0.12% of 410,000 active; Potency, µM (series often up to 76.8 µM), usual class: inhibitors; Q57TT1; TbPYK enzyme, Kinase-Glo Plus ATP luminescence, 45 min; further: nearly all actives have a fitted effect of over 50% in size
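Screened from lowest to highest concentration, compounds were pinned into TbPYK/substrate mixtures, and ADP (130 uM final) was added. Plates sat at room temperature for 45 min prior to Kinase-Glo Plus detection by luminescence.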
Shiga inhibitor: Shiga toxin inhibition; Vero cells, Shiga toxin protein synthesis inhibition reporter; inhibition, % at 38.7 µM; 9.2% of 290,000 active; in the data active means inhibition mostly above about 28%, no sharp cut-off; inactive means mostly below about 43%
Sm TGR block: inhibitors of Schistosoma mansoni thioredoxin glutathione reductase. purified TGR, DTNB reduction, TNB absorbance 405 nm. Potency, µM (highest dose often 114 µM), most hits filed as inhibitors. 3% of 360,000 active; further: nearly all actives have a fitted effect of over 60% in size
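First, TGR (20 nM dispensed) and NADPH were mixed with compound. Second, a 15 min room-temperature incubation followed. Third, further NADPH and then DTNB were added to start the reaction. Finally, TNB absorbance was monitored kinetically.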
LmPK inhibitor: blocks Leishmania mexicana pyruvate kinase activity | Q27686 | Potency, µM (top dose mostly 57.5 µM), most hits filed as inhibitors | 0.37% of 290,000 active | purified LmPK, Kinase-Glo ATP luminescence, 1 h
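Purified LmPK (0.1 nM) converted ADP (0.1 mM) to ATP with PEP (0.5 mM) in imidazole buffer pH 7.2 with KCl and MgCl2, 1 h at room temperature. ATP was read by Kinase-Glo luminescence; data normalized to uninhibited and no-enzyme controls.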
FBPA Giardia inh: inhibitors of Giardia lamblia fructose-1,6-bisphosphate aldolase; A8B2U2; purified Giardia FBPA; Potency, µM (titrated, usually from 59.6 µM), hits mostly inhibitors; 0.71% of 290,000 active; further: nearly all actives have a fitted effect of over 55% in size
Target sequence (A8B2U2 whole entry, looked up): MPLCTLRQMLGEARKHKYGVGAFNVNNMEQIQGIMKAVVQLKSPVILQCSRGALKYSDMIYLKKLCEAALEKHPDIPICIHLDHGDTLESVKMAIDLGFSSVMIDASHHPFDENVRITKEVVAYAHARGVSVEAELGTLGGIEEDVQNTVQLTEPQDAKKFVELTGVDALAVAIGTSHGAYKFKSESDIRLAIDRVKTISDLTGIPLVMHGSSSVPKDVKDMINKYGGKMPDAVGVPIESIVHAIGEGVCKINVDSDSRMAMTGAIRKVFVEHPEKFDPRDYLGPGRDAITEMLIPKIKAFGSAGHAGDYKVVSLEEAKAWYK
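Giardia FBPA (40 nM reagent) was preincubated 10 min at RT with compound (up to 57.5 uM final), then substrate plus GAPDH/TPI/NAD/arsenate coupling system with diaphorase/resazurin was added; resorufin fluorescence (525/598 nm) was read after 20 min.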
Cycloheximide cs: affects cycloheximide protein synthesis inhibition readout, counter-screen. max response, %. cell reporter, cycloheximide protein synthesis inhibition counterscreen. 12% of 300,000 active; in the data active means max response mostly above about 13%, no sharp cut-off; inactive means mostly below about 14%; further: read at 38.3 µM for the half of the compounds with a filed dose
Of the large screens only hits and unclear results are named; the others gave an inactive call. This excerpt belongs to a sample that is enriched for hits. Unless noted, the call rests on the fitted dose curve; in most records, active means well fitted curve in the direction sought with a large enough effect; inconclusive means small, poorly fitted or top-dose-only effect, or another doubt; inactive means no such curve, though single readings can be large; an effect the other way counts as inactive or inconclusive.

S=C(Nc1ccc2nsnc2c1)N1CCCCC1	Shiga inhibitor 42.0, FBPA Giardia inh inconclusive, Cycloheximide cs 11.3
Clc1cncc(Cl)c1N/N=C/c1ccncc1	none
O=C(Nc1ccc(Cl)c(Cl)c1)c1ccc(Cl)c(Cl)c1	Shiga inhibitor 89, Cycloheximide cs 50
Nc1nc(-c2ccco2)cs1	Sm TGR block inconclusive, FBPA Giardia inh inconclusive
COc1cccc(-c2ccc3ncnc(Nc4ccccc4)c3c2)c1	none (no result: Tb PYK inh, Shiga inhibitor, Sm TGR block, LmPK inhibitor, Cycloheximide cs)
CCOc1ccc(C(=O)N2CCCC(c3nc(-c4ccc(C)o4)no3)C2)cc1 (configuration not stated)	none (no result: FBPA Giardia inh)
COc1cccc(NS(=O)(=O)c2ccc(S(=O)(=O)N3CCCC3)cc2)c1	none (no result: Shiga inhibitor, LmPK inhibitor, FBPA Giardia inh, Cycloheximide cs)
CCCCCOc1ccc(CN2CCOCC2)cc1Cl	Shiga inhibitor 102, Cycloheximide cs 41
COc1ccccc1OC(C)C(=O)Nc1ccc(-c2nc3ccccc3s2)cc1 (configuration not stated)	none (no result: Shiga inhibitor, LmPK inhibitor, FBPA Giardia inh, Cycloheximide cs)
Cc1ccccc1OCc1nc2ccccc2c(=O)n1N	Cycloheximide cs 31
O=C(c1ccc(F)cc1)c1ccc(-c2ccc(F)cc2)nc1	Cycloheximide cs 14
Cn1c(=O)n(CCc2ccccc2)c(=O)c2c1nc1n2CCN1c1ccc(Cl)cc1	none (no result: Shiga inhibitor, LmPK inhibitor, FBPA Giardia inh, Cycloheximide cs)
CCOc1ccc(NS(=O)(=O)c2ccc(C(=O)NCC(c3ccc(OC)cc3)N3CCOCC3)cc2)cc1 (configuration not stated)	none (no result: Shiga inhibitor, LmPK inhibitor, FBPA Giardia inh, Cycloheximide cs)
COc1ccc(C(=O)Oc2ccc(F)cc2C(=O)/C=C/c2ccc(OC)c(OC)c2)cc1	none
CC(=O)c1cccc(NCC(=O)Nc2cc(S(=O)(=O)N3CCCCC3)ccc2C)c1	none (no result: FBPA Giardia inh)
N#Cc1nc(-c2ccco2)oc1N1CCc2ccccc2C1	Shiga inhibitor 91, Sm TGR block 50µM, Cycloheximide cs 25
Cn1c(=O)c2c(ncn2CC(=O)Nc2cc(S(=O)(=O)N3CCCCC3)ccc2O)n(C)c1=O	none (no result: Shiga inhibitor, Sm TGR block, LmPK inhibitor, FBPA Giardia inh, Cycloheximide cs)
COCCCNC(=O)c1ccc(Cn2c(=O)c3cccn3c3cccnc32)cc1	none (no result: Shiga inhibitor, LmPK inhibitor, FBPA Giardia inh, Cycloheximide cs)
Cc1cc(NC(=O)C(C)C)ncc1NC(=O)c1cccc(F)c1	none
CO[C@@H]1COC(=O)[C@H]2CCCN2C(=O)[C@@H](C)COC(=O)CCC[C@H]1C	none (no result: Tb PYK inh, Shiga inhibitor, Sm TGR block, LmPK inhibitor, Cycloheximide cs)
O=c1c2c3c(sc2nc(NCCO)n1CCc1ccccc1)CCCCC3	none
CCn1c(O)c(/C=N/n2cnnc2)sc1=S	none
O=C(NCCc1ccccn1)c1cncc(Br)c1	Cycloheximide cs 20
Clc1cccc(C=NC=Nc2cccc(Cl)c2)c1	none (no result: Tb PYK inh, Shiga inhibitor, Sm TGR block, LmPK inhibitor, Cycloheximide cs)
CCC(C)NC(=O)Cn1c(COc2ccc(Cl)cc2Cl)nc2ccccc21 (configuration not stated)	Shiga inhibitor 39, Cycloheximide cs 33
O=C(Nc1ccccc1F)c1oc2ccccc2c1NC(=O)c1c(F)cccc1F	none (no result: Shiga inhibitor, LmPK inhibitor, FBPA Giardia inh, Cycloheximide cs)
OCC#Cc1ncc(C(F)(F)F)cc1Cl	Sm TGR block 45µM
O=C(CN1CCN(S(=O)(=O)c2ccc(Br)cc2)CC1)Nc1ccc(F)cc1F	Cycloheximide cs 13 (no result: FBPA Giardia inh)
Cc1ccc2nc(-c3ccc4c(c3)NC(=O)CO4)cn2c1	Shiga inhibitor 72, FBPA Giardia inh inconclusive, Cycloheximide cs 42
O=C1CC(c2ccco2)=Nc2ccccc2N1	Sm TGR block 45µM, Cycloheximide cs 11
Cc1ccc(/C=C/C(=O)Nc2sc3c(c2C#N)CCCC3)o1	Sm TGR block 44.7µM
COc1ccccc1OCc1cc(C(=O)NCCN2CCCC(O)C2)no1 (configuration not stated)	none
CC(C)Cn1nc(C(=O)NCc2ccccc2CN2CCCC2)c2ccccc2c1=O	Sm TGR block 28µM (no result: Shiga inhibitor, LmPK inhibitor, FBPA Giardia inh, Cycloheximide cs)
CN(C)c1ccc(C(O)Cc2nc3ccccc3n2C)cc1 (configuration not stated)	Shiga inhibitor 63, Cycloheximide cs 25
C=CC[C@@H]1C=C[C@@H](O/N=C\[C@@H](OC)[C@H](C)/C=C\CC(=O)OC)[C@@H](CO)O1	none (no result: Tb PYK inh, Shiga inhibitor, Sm TGR block, LmPK inhibitor, Cycloheximide cs)
